Results reported in ChEMBL document CHEMBL1961873, “Compounds: GSK PKIS; Assays: Nanosyn kinase panel” (2012).

Columns and labels:
[1] = biological target: T1, Tyrosine-protein kinase ITK/TSK (Homo sapiens) (UniProt Q08881); conditions: at 1 µM;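 further: values are mean percent inhibition of ITK from the GSK PKIS screen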
T1 sequence (whole entry): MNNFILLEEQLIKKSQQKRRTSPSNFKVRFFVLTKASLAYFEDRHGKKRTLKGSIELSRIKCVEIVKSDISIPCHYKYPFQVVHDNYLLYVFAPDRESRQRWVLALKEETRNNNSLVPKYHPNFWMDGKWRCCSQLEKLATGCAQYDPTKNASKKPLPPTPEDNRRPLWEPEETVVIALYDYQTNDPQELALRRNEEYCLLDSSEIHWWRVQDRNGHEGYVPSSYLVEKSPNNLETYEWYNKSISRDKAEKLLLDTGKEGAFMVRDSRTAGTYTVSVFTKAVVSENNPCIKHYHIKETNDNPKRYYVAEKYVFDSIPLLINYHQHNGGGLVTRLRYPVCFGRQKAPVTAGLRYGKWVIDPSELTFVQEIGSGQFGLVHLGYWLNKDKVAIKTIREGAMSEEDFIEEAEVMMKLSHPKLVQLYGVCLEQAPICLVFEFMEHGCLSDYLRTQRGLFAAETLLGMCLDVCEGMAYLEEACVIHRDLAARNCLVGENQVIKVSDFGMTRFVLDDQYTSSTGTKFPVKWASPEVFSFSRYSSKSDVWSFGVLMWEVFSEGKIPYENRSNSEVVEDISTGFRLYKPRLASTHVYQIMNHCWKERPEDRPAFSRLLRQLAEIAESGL

[2] = biological target: Tyrosine-protein kinase JAK1 (Homo sapiens) (UniProt P23458); conditions: at 0.1 µM
[3] = biological target: Tyrosine-protein kinase JAK1 (Homo sapiens) (UniProt P23458); conditions: at 1 µM
[4] = biological target: Tyrosine-protein kinase JAK2 (Homo sapiens) (UniProt O60674); conditions: at 0.1 µM
[5] = biological target: Tyrosine-protein kinase JAK2 (Homo sapiens) (UniProt O60674); conditions: at 1 µM
[6] = biological target: T2, Tyrosine-protein kinase JAK3 (Homo sapiens) (UniProt P52333); conditions: at 0.1 µM
T2 sequence (whole entry): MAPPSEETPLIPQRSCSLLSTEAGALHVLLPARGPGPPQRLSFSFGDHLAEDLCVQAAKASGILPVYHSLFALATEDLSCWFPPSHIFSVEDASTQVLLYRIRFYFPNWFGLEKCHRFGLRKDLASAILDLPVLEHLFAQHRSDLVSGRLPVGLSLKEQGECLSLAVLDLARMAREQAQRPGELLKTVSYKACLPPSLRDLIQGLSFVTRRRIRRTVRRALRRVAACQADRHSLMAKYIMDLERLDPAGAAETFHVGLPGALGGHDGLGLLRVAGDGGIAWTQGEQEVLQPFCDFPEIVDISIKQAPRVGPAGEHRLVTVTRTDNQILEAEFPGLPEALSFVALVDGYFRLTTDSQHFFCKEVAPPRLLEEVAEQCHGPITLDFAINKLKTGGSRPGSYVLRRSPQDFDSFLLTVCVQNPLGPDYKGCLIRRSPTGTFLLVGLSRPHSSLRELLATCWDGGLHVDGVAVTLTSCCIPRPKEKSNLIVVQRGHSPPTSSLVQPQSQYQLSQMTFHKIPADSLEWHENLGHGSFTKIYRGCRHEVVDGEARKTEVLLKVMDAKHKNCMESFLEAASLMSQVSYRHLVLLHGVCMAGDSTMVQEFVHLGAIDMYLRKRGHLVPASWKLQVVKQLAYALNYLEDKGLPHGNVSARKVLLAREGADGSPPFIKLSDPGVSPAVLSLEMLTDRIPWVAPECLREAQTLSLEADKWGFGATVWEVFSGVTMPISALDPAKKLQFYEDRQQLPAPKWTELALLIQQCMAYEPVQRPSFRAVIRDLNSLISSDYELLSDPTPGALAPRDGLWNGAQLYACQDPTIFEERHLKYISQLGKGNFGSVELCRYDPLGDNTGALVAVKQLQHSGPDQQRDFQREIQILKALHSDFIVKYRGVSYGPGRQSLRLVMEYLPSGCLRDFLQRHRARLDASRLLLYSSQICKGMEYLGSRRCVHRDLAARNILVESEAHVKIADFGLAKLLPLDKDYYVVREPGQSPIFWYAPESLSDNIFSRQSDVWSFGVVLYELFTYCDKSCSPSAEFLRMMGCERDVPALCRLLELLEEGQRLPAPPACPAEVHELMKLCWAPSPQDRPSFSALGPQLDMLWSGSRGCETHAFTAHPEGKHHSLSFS

[7] = biological target: T2, Tyrosine-protein kinase JAK3 (Homo sapiens); conditions: at 1 µM
[8] = biological target: Vascular endothelial growth factor receptor 2 (Homo sapiens) (UniProt P35968); conditions: at 0.1 µM
[9] = biological target: Vascular endothelial growth factor receptor 2 (Homo sapiens) (UniProt P35968); conditions: at 1 µM
[10] = biological target: Mast/stem cell growth factor receptor Kit (Homo sapiens) (UniProt P10721); conditions: at 0.1 µM
[11] = biological target: Mast/stem cell growth factor receptor Kit (Homo sapiens) (UniProt P10721); conditions: at 1 µM
[12] = test system: Mast/stem cell growth factor receptor Kit (Homo sapiens), P10721 [D816V]; conditions: at 0.1 µM
[13] = test system: Mast/stem cell growth factor receptor Kit (Homo sapiens), P10721 [D816V]; conditions: at 1 µM
[14] = test system: Mast/stem cell growth factor receptor Kit (Homo sapiens), P10721 [T670I]; conditions: at 0.1 µM
[15] = test system: Mast/stem cell growth factor receptor Kit (Homo sapiens), P10721 [T670I]; conditions: at 1 µM
[16] = test system: Mast/stem cell growth factor receptor Kit (Homo sapiens), P10721 [V560G]; conditions: at 0.1 µM
[17] = test system: Mast/stem cell growth factor receptor Kit (Homo sapiens), P10721 [V560G]; conditions: at 1 µM
[18] = biological target: Tyrosine-protein kinase Lck (Homo sapiens) (UniProt P06239); conditions: at 0.1 µM
[19] = biological target: Tyrosine-protein kinase Lck (Homo sapiens) (UniProt P06239); conditions: at 1 µM
[20] = biological target: Leukocyte tyrosine kinase receptor (Homo sapiens) (UniProt P29376); conditions: at 0.1 µM
Sequence of Leukocyte tyrosine kinase receptor (Homo sapiens) (P29376 whole entry): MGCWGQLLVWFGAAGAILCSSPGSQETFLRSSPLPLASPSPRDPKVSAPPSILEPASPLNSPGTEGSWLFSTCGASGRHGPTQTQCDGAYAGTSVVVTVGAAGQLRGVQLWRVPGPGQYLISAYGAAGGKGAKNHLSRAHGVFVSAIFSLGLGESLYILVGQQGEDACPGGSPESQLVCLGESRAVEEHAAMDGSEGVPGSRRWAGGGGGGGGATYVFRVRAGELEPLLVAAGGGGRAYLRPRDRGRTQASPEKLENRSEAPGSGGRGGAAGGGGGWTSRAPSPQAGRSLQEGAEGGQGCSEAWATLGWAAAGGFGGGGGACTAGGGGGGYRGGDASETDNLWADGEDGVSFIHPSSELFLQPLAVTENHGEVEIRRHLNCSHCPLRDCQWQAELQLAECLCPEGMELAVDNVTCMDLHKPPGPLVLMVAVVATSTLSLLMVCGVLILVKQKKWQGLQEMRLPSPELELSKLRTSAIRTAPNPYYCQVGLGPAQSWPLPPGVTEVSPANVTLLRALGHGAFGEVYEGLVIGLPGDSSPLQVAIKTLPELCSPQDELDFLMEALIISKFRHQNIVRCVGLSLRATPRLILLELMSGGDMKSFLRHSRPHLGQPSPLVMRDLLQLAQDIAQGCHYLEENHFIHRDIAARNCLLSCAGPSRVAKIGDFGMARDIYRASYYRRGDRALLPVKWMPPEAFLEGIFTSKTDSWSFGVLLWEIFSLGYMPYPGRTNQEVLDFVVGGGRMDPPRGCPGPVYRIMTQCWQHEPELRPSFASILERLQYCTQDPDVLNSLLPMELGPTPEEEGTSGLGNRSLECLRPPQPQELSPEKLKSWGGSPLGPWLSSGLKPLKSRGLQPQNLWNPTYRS

Sequence of Tyrosine-protein kinase Lck (Homo sapiens) (P06239 2-509 limits assumed): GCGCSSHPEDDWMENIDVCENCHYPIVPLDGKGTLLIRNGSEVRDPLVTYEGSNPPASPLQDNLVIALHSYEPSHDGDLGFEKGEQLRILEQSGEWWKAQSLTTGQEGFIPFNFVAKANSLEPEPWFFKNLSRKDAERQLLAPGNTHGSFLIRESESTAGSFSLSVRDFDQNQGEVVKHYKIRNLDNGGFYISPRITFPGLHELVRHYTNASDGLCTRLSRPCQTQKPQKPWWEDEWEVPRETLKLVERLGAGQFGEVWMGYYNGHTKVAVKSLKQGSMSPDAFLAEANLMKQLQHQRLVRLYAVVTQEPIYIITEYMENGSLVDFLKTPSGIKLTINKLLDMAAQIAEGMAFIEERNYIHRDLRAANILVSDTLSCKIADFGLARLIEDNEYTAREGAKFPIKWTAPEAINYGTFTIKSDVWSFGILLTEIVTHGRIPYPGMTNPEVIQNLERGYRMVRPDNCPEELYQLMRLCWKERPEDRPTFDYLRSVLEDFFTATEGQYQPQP
Sequence of Tyrosine-protein kinase JAK1 (Homo sapiens) (P23458 whole entry): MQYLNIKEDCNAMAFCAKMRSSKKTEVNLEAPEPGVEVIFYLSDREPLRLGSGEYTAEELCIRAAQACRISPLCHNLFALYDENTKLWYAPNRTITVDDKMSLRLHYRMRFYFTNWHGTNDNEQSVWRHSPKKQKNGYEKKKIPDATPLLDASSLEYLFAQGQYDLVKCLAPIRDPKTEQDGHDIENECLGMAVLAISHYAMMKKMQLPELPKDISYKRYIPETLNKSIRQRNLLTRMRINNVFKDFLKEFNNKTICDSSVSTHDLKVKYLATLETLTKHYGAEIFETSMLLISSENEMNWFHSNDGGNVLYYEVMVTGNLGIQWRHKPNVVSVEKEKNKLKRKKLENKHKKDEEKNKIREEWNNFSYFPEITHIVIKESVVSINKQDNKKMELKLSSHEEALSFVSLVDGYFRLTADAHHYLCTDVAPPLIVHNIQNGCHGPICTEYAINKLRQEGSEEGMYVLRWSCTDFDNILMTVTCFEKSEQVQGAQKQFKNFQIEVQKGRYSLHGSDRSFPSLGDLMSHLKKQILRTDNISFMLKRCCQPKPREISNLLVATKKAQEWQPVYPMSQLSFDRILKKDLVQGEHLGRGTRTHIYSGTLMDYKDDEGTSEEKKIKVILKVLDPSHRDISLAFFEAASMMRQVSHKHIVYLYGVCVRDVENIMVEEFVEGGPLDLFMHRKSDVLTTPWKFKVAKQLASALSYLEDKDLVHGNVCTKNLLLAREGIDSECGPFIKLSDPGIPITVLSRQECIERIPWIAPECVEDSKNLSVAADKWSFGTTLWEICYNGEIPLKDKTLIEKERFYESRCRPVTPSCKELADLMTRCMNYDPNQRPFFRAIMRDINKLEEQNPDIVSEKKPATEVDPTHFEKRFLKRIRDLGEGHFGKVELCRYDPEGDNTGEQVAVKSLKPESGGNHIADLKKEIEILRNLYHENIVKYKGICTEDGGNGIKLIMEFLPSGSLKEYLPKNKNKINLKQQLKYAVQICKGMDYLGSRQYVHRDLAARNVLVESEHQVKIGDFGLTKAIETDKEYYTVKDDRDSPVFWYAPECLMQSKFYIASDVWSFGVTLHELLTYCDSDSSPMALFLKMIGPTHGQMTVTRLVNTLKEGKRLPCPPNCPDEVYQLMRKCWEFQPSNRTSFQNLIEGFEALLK
Sequence of Tyrosine-protein kinase JAK2 (Homo sapiens) (O60674 whole entry): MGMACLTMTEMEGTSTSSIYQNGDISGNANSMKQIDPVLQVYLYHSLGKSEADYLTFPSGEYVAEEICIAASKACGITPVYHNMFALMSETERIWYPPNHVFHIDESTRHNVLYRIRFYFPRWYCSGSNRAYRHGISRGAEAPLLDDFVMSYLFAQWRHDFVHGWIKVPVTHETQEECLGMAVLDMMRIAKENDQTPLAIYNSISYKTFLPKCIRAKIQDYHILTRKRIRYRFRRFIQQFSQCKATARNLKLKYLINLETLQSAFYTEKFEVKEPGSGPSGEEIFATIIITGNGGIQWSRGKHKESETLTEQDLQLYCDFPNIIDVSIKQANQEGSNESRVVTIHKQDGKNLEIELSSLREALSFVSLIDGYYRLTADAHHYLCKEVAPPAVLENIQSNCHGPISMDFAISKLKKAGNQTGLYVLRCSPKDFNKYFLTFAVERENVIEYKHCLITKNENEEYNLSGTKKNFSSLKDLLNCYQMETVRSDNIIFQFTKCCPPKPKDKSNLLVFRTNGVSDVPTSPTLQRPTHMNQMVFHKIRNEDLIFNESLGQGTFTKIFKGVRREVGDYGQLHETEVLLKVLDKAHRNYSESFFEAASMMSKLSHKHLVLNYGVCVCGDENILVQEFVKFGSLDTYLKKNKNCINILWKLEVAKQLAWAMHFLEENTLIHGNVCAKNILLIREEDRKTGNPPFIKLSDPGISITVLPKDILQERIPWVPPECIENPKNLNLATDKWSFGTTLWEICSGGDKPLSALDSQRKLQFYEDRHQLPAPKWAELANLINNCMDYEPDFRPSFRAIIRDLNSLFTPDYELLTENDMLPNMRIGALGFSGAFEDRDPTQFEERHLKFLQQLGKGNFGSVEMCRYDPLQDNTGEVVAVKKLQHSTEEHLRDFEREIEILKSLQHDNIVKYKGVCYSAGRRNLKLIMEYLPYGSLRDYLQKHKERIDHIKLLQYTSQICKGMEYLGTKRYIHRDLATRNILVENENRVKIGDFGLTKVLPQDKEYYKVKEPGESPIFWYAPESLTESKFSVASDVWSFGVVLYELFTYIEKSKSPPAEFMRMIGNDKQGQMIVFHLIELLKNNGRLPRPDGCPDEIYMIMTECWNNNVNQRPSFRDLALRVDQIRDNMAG
Sequence of Mast/stem cell growth factor receptor Kit (Homo sapiens), P10721 [D816V] (P10721 whole entry D816V): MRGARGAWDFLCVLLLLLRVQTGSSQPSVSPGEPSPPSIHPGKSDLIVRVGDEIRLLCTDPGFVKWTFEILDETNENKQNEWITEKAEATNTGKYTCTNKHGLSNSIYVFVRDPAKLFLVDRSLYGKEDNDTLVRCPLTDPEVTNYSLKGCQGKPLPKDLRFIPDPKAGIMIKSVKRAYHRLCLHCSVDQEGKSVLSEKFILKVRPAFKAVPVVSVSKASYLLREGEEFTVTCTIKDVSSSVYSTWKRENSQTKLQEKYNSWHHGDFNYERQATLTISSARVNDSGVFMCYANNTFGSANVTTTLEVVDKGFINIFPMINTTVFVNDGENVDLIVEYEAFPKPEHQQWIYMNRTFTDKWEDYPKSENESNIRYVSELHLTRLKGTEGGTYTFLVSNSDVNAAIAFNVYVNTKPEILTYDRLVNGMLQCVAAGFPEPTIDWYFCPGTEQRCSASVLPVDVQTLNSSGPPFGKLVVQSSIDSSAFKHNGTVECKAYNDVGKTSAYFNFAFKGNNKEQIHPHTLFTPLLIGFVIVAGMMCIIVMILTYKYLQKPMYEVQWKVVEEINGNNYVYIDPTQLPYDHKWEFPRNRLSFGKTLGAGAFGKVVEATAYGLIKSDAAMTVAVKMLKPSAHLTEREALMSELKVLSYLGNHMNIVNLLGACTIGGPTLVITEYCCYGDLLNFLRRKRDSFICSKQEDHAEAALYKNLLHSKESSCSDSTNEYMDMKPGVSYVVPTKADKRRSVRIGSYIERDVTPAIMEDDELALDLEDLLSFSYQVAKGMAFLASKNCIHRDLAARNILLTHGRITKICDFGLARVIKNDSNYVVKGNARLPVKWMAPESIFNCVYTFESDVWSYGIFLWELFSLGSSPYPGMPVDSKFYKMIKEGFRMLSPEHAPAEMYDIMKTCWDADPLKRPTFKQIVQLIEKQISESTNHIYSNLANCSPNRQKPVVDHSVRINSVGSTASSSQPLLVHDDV
Sequence of Mast/stem cell growth factor receptor Kit (Homo sapiens), P10721 [T670I] (P10721 whole entry T670I): as the sequence (P10721 whole entry D816V) above, with T670I, V816D counted along it
Sequence of Mast/stem cell growth factor receptor Kit (Homo sapiens), P10721 [V560G] (P10721 whole entry V560G): as the sequence (P10721 whole entry D816V) above, with V560G, V816D counted along it
Sequence of Mast/stem cell growth factor receptor Kit (Homo sapiens) (P10721 whole entry): as the sequence (P10721 whole entry D816V) above, with V816D counted along it

SMILES	inhibition [1]	inhibition [2]	inhibition [3]	inhibition [4]	inhibition [5]	inhibition [6]	inhibition [7]	inhibition [8]	inhibition [9]	inhibition [10]	inhibition [11]	inhibition [12]	inhibition [13]	inhibition [14]	inhibition [15]	inhibition [16]	inhibition [17]	inhibition [18]	inhibition [19]	inhibition [20]
CS(=O)(=O)CCNCc1cc(-c2cc3c(Nc4ccc(OCc5cccc(F)c5)c(Cl)c4)ncnc3s2)cs1	3.04%	-1.42%	3.76%	2.28%	5.69%	-2.63%	-0.49%	6.12%	8.97%	7.21%	8.47%	2.03%	6.26%	2.2%	5.07%	-1.18%	0.47%	2.76%	4.18%	6.05%
Cc1ccc(C(=O)NC(C)C)cc1-c1ccc(C(=O)NCC2CC2)cc1	-0.47%	-3.33%	-1.59%	-1.52%	-1.28%	0.73%	1.51%	-1.43%	0.78%	-2.99%	-4.83%	14.1%	-0.69%	-3.01%	-1.47%	1.17%	1.03%	-1.32%	0.84%	-1.19%
C/C(Nc1ccc(S(N)(=O)=O)cc1)=C1/C(=O)Nc2ccccc21	4.72%	-6.57%	-1.09%	-0.57%	0.27%	-0.45%	6.44%	9.11%	44.5%	38.4%	90.9%	-0.26%	-1.16%	21%	82.5%	3.94%	22.4%	-1.24%	4.22%	1.12%
C[C@@H](Oc1cc(-n2cnc3ccc(OC4CCN(C)CC4)cc32)sc1C(N)=O)c1ccccc1Cl	-1.75%	0.47%	-0.07%	4.66%	2.46%	-5.38%	13.5%	9.62%	40.3%	5.05%	5.22%	1.72%	6.14%	1.3%	6.17%	-4.05%	-2.87%	-0.67%	4.21%	4.01%
CCC(=O)Nc1ccc(C)c(-c2ccc(C(=O)NCC3CC3)cc2)c1	-0.1%	2.44%	4.69%	1.7%	1.15%	-1.95%	-0.85%	3.67%	9.29%	4.93%	4.74%	-1.54%	5.31%	2.5%	3.87%	-0.17%	-1.72%	2.57%	5.27%	4.98%
N#Cc1ccc(Oc2nccc(-c3c(-c4ccc(F)cc4)ncn3C3CCNCC3)n2)cc1	0.22%	3.07%	3.3%	1.47%	0.75%	-3.92%	1.56%	3.95%	4.78%	6.17%	6.19%	2.91%	2.36%	3.26%	4.72%	-0.39%	-1.19%	3.86%	6.11%	4.74%
Fc1ccc(-c2ncn(CCCN3CCOCC3)c2-c2ccncc2)cc1	1.2%	1.72%	-1.2%	-0.43%	0.65%	0.1%	1.07%	-0.88%	1%	-3.23%	-0.81%	0.65%	-1.66%	-0.29%	-2.16%	2.57%	0.03%	0.17%	3.45%	0.08%
NCc1ccc(-n2c(-c3nonc3N)nc3cnccc32)cc1	2.4%	4.99%	5.42%	1.95%	2.09%	-0.04%	1.57%	10.5%	22.8%	5.81%	10.8%	4.7%	2.04%	4.14%	5.42%	-2.06%	2.07%	3.81%	4.5%	5.22%
Fc1ccc(-c2nc3n(c2-c2ccncc2)CCS3)cc1	-1.9%	2.03%	4.76%	0.84%	1.07%	-4.98%	-4.14%	5.19%	8.03%	5.12%	2.15%	4.1%	1.39%	2.38%	2.22%	0.09%	-0.72%	-2.03%	1.29%	1.98%
COc1cc(Nc2ncc3c(C)nc(-c4cccc(C(F)(F)F)c4)n3n2)cc(OC)c1OC	13.5%	3.02%	8.95%	1.27%	11.1%	-0.52%	4.91%	4.26%	8.61%	11.1%	44.8%	4.72%	5.97%	1.57%	7.22%	-0.27%	7.67%	3.24%	20.1%	4.18%
CCc1cccc(CC)c1/C=C/c1cncc(C(=O)NC)c1	2.29%	2.03%	–	1.99%	1.71%	-1.8%	0.86%	6.02%	8.91%	1%	0.22%	2.9%	0.24%	1.07%	2.14%	-2.51%	4.63%	3.18%	4.94%	1.51%
COc1cc2ncn(-c3cc(OCc4ccccc4C(F)(F)F)c(C(C)=O)s3)c2cc1OC	6.89%	2.15%	2.47%	1.06%	-0.01%	-2.98%	-1.59%	3.96%	7.57%	3.46%	4.53%	2.21%	1.58%	2.81%	6.12%	-1.46%	1.6%	4.22%	9.66%	2.03%
NS(=O)(=O)c1ccc(N/N=C2\C(=O)Nc3ccc(C(=O)NCCCn4ccnc4)cc32)cc1	3.12%	5.06%	23.8%	0.1%	4.95%	-2%	18.8%	8.51%	34.1%	4.8%	9.5%	6.28%	9.36%	3.5%	5.57%	-1.18%	1.2%	1.53%	7.02%	5.17%
